This is one part of a sample in which the strongest signals are shown more often than they occur.
Key:
Experiment in all cases: glycan array binding signal (z-score within array); higher = stronger binding
Details in all cases: glycan notation: IUPAC condensed, linker removed
[1] = target: Fuc(a1-2)Gal(b1-3)GlcNAc(b1-3)Gal(b1-4)Glc
Procedure, shortened: (§1)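 Glycan array binding is given as a within-array Z-score, which can be read as non-binding when negative. The arrays, 3228 of them, came from the Consortium for Functional Glycomics database and were retained only where the protein sequence was available. Z-scores were averaged across arrays of the same protein sequence at different concentrations or buffers and across linkers.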

[2] = target: Fuc(a1-2)Gal(b1-4)Glc
Procedure, shortened: as §1

[3] = target: Fuc(a1-2)Gal(b1-4)GlcNAc(b1-3)GalNAc
Procedure, shortened: as §1

[4] = target: Fuc(a1-2)Gal6S(b1-3)GlcNAc
Procedure, shortened: as §1

[5] = target: Fuc(a1-2)[Gal(a1-3)]Gal(b1-4)[Fuc(a1-3)]GlcNAc
Procedure, shortened: as §1

[6] = target: Fuc(a1-2)[GalNAc(a1-3)]Gal(b1-3)GalNAc(b1-3)Gal(a1-4)Gal(b1-4)Glc
Procedure, shortened: as §1

[7] = target: Fuc(a1-2)[GalNAc(a1-3)]Gal(b1-4)GlcNAc(b1-2)Man(a1-3)[Fuc(a1-2)[GalNAc(a1-3)]Gal(b1-4)GlcNAc(b1-2)Man(a1-6)]Man(b1-4)GlcNAc(b1-4)GlcNAc
Procedure, shortened: as §1

[8] = target: Fuc(a1-3)[Gal(b1-4)]GlcNAc(b1-3)GalNAc
Procedure, shortened: as §1

[9] = target: Gal(a1-3)Gal(b1-4)GlcNAc(b1-2)Man
Procedure, shortened: as §1

[10] = target: Gal(a1-4)GlcNAc
Procedure, shortened: as §1

[11] = target: Gal(b1-3)Gal(b1-4)GlcNAc
Procedure, shortened: as §1

[12] = target: Gal(b1-3)GalNAc(b1-3)Gal
Procedure, shortened: as §1

[13] = target: Gal(b1-3)GalNAc(b1-4)Gal(b1-4)Glc
Procedure, shortened: as §1

[14] = target: Gal(b1-3)GalNAc(b1-4)[Neu5Ac(a2-3)]Gal(b1-4)Glc
Procedure, shortened: as §1

[15] = target: Gal(b1-3)[Neu5Ac(a2-6)]GalNAc
Procedure, shortened: as §1

[16] = target: Gal(b1-4)GlcNAc(b1-2)Man(a1-3)[Gal(b1-4)GlcNAc(b1-2)Man(a1-6)]Man(b1-4)GlcNAc(b1-4)GlcNAc
Procedure, shortened: as §1

[17] = target: Gal(b1-4)GlcNAc(b1-2)Man(a1-3)[Man(a1-6)]Man(b1-4)GlcNAc(b1-4)GlcNAc
Procedure, shortened: as §1

[18] = target: Gal(b1-4)GlcNAc(b1-2)[Gal(b1-4)GlcNAc(b1-6)]Man(a1-6)[Gal(b1-4)GlcNAc(b1-2)Man(a1-3)]Man(b1-4)GlcNAc(b1-4)[Fuc(a1-6)]GlcNAc
Procedure, shortened: as §1

[19] = target: Gal(b1-4)GlcNAc(b1-3)Gal(b1-3)GlcNAc
Procedure, shortened: as §1

[20] = target: Gal(b1-4)GlcNAc(b1-3)Gal(b1-4)GlcNAc
Procedure, shortened: as §1

[21] = target: Gal(b1-4)GlcNAc(b1-3)Gal(b1-4)GlcNAc(b1-3)Gal(b1-4)GlcNAc(b1-3)Gal(b1-4)GlcNAc(b1-3)Gal(b1-4)GlcNAc(b1-2)Man(a1-3)[Gal(b1-4)GlcNAc(b1-3)Gal(b1-4)GlcNAc(b1-3)Gal(b1-4)GlcNAc(b1-3)Gal(b1-4)GlcNAc(b1-3)Gal(b1-4)GlcNAc(b1-2)Man(a1-6)]Man(b1-4)GlcNAc(b1-4)GlcNAc
Procedure, shortened: as §1

[22] = target: Gal3S(b1-3)[Fuc(a1-4)]GlcNAc
Procedure, shortened: as §1

[23] = target: Gal3S(b1-4)Glc
Procedure, shortened: as §1

[24] = target: Gal6S(b1-3)GlcNAc6S
Procedure, shortened: as §1

[25] = target: Gal6S(b1-4)Glc
Procedure, shortened: as §1

[26] = target: Gal6S(b1-4)Glc6S
Procedure, shortened: as §1

[27] = target: Gal6S(b1-4)GlcNAc
Procedure, shortened: as §1

[28] = target: Gal6S(b1-4)GlcNAc6S
Procedure, shortened: as §1

[29] = target: GalNAc3S(b1-4)GlcNAc3S
Procedure, shortened: as §1

[30] = target: GalNAc4S6S(b1-4)GlcNAc
Procedure, shortened: as §1

[31] = target: Glc(b1-6)Glc
Procedure, shortened: as §1

[32] = target: GlcA(b1-3)Gal
Procedure, shortened: as §1

[33] = target: GlcA(b1-3)GlcNAc
Procedure, shortened: as §1

[34] = target: GlcA3S(b1-3)Gal(b1-4)GlcNAc(b1-3)Gal(b1-4)Glc
Procedure, shortened: as §1

[35] = target: GlcNAc(b1-2)Man(a1-3)[GlcNAc(b1-4)][GlcNAc(b1-2)Man(a1-6)]Man(b1-4)GlcNAc(b1-4)[Fuc(a1-6)]GlcNAc
Procedure, shortened: as §1

[36] = target: GlcNAc(b1-2)[GlcNAc(b1-4)]Man(a1-3)[GlcNAc(b1-2)Man(a1-6)]Man(b1-4)GlcNAc(b1-4)GlcNAc
Procedure, shortened: as §1

[37] = target: GlcNAc(b1-2)[GlcNAc(b1-6)]Man(a1-6)[GlcNAc(b1-2)Man(a1-3)]Man(b1-4)GlcNAc(b1-4)GlcNAc
Procedure, shortened: as §1

[38] = target: GlcNAc(b1-3)GalNAc
Procedure, shortened: as §1

[39] = target: Kdn(a2-3)Gal(b1-3)GalNAc
Procedure, shortened: as §1

[40] = target: Man(a1-3)[Man(a1-6)]Man
Procedure, shortened: as §1

[41] = target: Man(a1-3)[Man(a1-6)]Man(b1-4)GlcNAc(b1-4)[Fuc(a1-6)]GlcNAc
Procedure, shortened: as §1

[42] = target: Neu5Ac(a2-3)Gal(b1-3)GlcNAc(b1-2)Man
Procedure, shortened: as §1

[43] = target: Neu5Ac(a2-3)Gal(b1-4)GlcNAc(b1-2)Man(a1-3)[Neu5Ac(a2-6)Gal(b1-4)GlcNAc(b1-2)Man(a1-6)]Man(b1-4)GlcNAc(b1-4)GlcNAc
Procedure, shortened: as §1

[44] = target: Neu5Ac(a2-3)Gal(b1-4)[Fuc(a1-3)]GlcNAc6S
Procedure, shortened: as §1

[45] = target: Neu5Ac(a2-6)Gal(b1-4)GlcNAc(b1-2)Man(a1-3)[Gal(b1-4)GlcNAc(b1-2)Man(a1-6)]Man(b1-4)GlcNAc(b1-4)GlcNAc
Procedure, shortened: as §1

[46] = target: Neu5Ac(a2-6)Gal(b1-4)GlcNAc(b1-3)Gal(b1-4)GlcNAc(b1-3)Gal(b1-4)GlcNAc(b1-2)Man(a1-3)[Neu5Ac(a2-6)Gal(b1-4)GlcNAc(b1-3)Gal(b1-4)GlcNAc(b1-3)Gal(b1-4)GlcNAc(b1-2)Man(a1-6)]GalNAc
Procedure, shortened: as §1

[47] = target: Neu5Ac(a2-6)GalNAc
Procedure, shortened: as §1

[48] = target: Neu5Ac(b2-6)GalNAc
Procedure, shortened: as §1

[49] = target: Neu5Gc(a2-8)Neu5Ac(a2-3)Gal(b1-4)GlcNAc
Procedure, shortened: as §1

B1: Epa1to9 (Candida glabrata) (protein)
chain: MGSSHHHHHHSSGLVPRGSHMTSSNDISLASKDPTTFPLGCSPDITTPKKGLSMELYSYDFRKKGSYPCWDAAYLDPNYPRTGYKSHRLLAKVDGVTGNINFYYHATKGCTPQLGHLPASYNYPKPLTMTNFTMLLYGYFRPKVTGFHTFTISADDLLFVNFGAGNAFDCCRRDSSADHFGNYQAYAIWGSKTAKDELTVHLDAGVYYPIRLFYNNRDYHGALSFTFKTESNENTVSDFSEYFFSLDDTEEGCPGLISYD
[1]
  glycan array binding signal (z-score): -0.354
[2]
  glycan array binding signal (z-score): -0.307
[3]
  glycan array binding signal (z-score): -0.34
[4]
  glycan array binding signal (z-score): 0.035
[5]
  glycan array binding signal (z-score): -0.276
[6]
  glycan array binding signal (z-score): -0.349
[7]
  glycan array binding signal (z-score): -0.318
[8]
  glycan array binding signal (z-score): -0.293
[9]
  glycan array binding signal (z-score): 0.008
[10]
  glycan array binding signal (z-score): 1.94
[11]
  glycan array binding signal (z-score): 4.22
[12]
  glycan array binding signal (z-score): 3.67
[13]
  glycan array binding signal (z-score): 4.67
[14]
  glycan array binding signal (z-score): 2.83
[15]
  glycan array binding signal (z-score): 4.47
[16]
  glycan array binding signal (z-score): 1.17
[17]
  glycan array binding signal (z-score): -0.161
[18]
  glycan array binding signal (z-score): 3.13
[19]
  glycan array binding signal (z-score): -0.107
[20]
  glycan array binding signal (z-score): -0.064
[21]
  glycan array binding signal (z-score): 0.122
[22]
  glycan array binding signal (z-score): -0.345
[23]
  glycan array binding signal (z-score): -0.283
[24]
  glycan array binding signal (z-score): 4.86
[25]
  glycan array binding signal (z-score): 5.05
[26]
  glycan array binding signal (z-score): 7.26
[27]
  glycan array binding signal (z-score): 4.98
[28]
  glycan array binding signal (z-score): 10.6
[29]
  glycan array binding signal (z-score): -0.353
[30]
  glycan array binding signal (z-score): -0.346
[31]
  glycan array binding signal (z-score): -0.333
[32]
  glycan array binding signal (z-score): -0.315
[33]
  glycan array binding signal (z-score): -0.346
[34]
  glycan array binding signal (z-score): -0.35
[35]
  glycan array binding signal (z-score): -0.354
[36]
  glycan array binding signal (z-score): -0.295
[37]
  glycan array binding signal (z-score): -0.344
[38]
  glycan array binding signal (z-score): -0.352
[39]
  glycan array binding signal (z-score): -0.38
[40]
  glycan array binding signal (z-score): -0.287
[41]
  glycan array binding signal (z-score): -0.339
[42]
  glycan array binding signal (z-score): -0.33
[43]
  glycan array binding signal (z-score): -0.322
[44]
  glycan array binding signal (z-score): -0.36
[45]
  glycan array binding signal (z-score): -0.246
[46]
  glycan array binding signal (z-score): -0.309
[47]
  glycan array binding signal (z-score): -0.343
[48]
  glycan array binding signal (z-score): -0.346
[49]
  glycan array binding signal (z-score): -0.338

From the supplement of paper PMC8728848
